Screening results from PubChem.
RMI-FANCM inh: disruptors of RMI1/RMI2 association with MM2 peptide – biochemical, fluorescence polarization, human, primary screen; AID 1159607, 2016; FP signal (polarization) at 33 µM; actives 0.58% (n = 70,000); RMI core complex with F-MM2 peptide; active compounds read low; RMI core complex (RMI1/RMI2) binding to FANCM MM2 peptide, human; in the data active means FP signal below about 40
* = called active by the depositor; ! = a repeat was not active. Only a selection was taken, and hits are over-represented in it overall.

SMILES	RMI-FANCM inh
Cc1ccc(C(=O)NN2C(=O)/C(=C/c3ccc(N(C)C)cc3)SC2=S)cc1	104
CCOC(=O)c1cc(-c2ccc(N)cc2)oc1C	56
O=C(CCS(=O)(=O)Cc1ccccc1)Nc1nnc(-c2ccco2)o1	64
O=C(CS(=O)(=O)c1ccc(Cl)cc1)Nc1ccc(F)c(F)c1F	57
O=[N+]([O-])c1cnc(Sc2ccc(C(F)(F)F)cn2)s1	58
CC1CCc2c(sc(NC(=O)CCS(=O)(=O)c3ccc(F)cc3)c2C(N)=O)C1 (stereo not given)	79
CS(=O)(=O)c1ccc(Nc2nc(CC(=O)NCCc3ccc(F)cc3)cs2)cc1	63
CCN1C(=O)C(C)(C)COc2ccc(NC(=O)c3cccc(OC)c3)cc21	68
O=C(NCCc1ccc(Cl)cc1)C(=O)Nc1ccc(N2CCCS2(=O)=O)cc1	93
COCC(C)Nc1ncnc2c1cnn2-c1ccc(Cl)c(Cl)c1 (stereo not given)	59
O=C(NCc1ccccc1Cl)c1ccc2c(=O)nc3c(-c4cccc(C(F)(F)F)c4)n[nH]n3c2c1	65
CCOC(=O)NC(=S)Nc1ccc(OCC)cc1	58
CCOC(=O)c1c(C)oc2c1c(C=NC(C)c1ccccc1)c(O)c1ccccc12 (stereo not given)	39
CCOC(=O)C/C(C)=N\Nc1ccc([N+](=O)[O-])cc1	54
O=C(Cc1csc(NS(=O)(=O)c2ccc(Cl)cc2)n1)NC1CC1	56
CSc1nc(NC(=O)NS(=O)(=O)Cc2ccc(Cl)cc2Cl)nc(N2CCCC2)n1	61
CCN(c1ccccc1)S(=O)(=O)c1ccc(C(=O)N(CCCN(C)C)c2nc3cc4c(cc3s2)OCO4)cc1	135
CSc1ccccc1NC(=O)Cc1cc(=O)oc2cc(C)ccc12	64
Cc1cc(=O)c2c(O)c3c(cc2o1)OC(C)(C)CC3	62
O=C(O)c1ncccc1Br	57
N#Cc1c(SCC(=O)c2ccc(F)c(F)c2)nc2c(c1-c1cccs1)CCCC2	88
COc1ccc(S(=O)(=O)NCc2ccsc2)c(C)c1	68
NNC(=O)c1n[nH]c2ccccc12	55
O=C(C1=COCCO1)N(CCn1cccn1)c1nc2c(Cl)cccc2s1	69
COc1ccc(OC)c(-c2ccc(=O)n(CCNC(=O)Cc3cccc4ccccc34)n2)c1	69
SMILES	RMI-FANCM inh
COCCN1CCCc2ccc(NS(=O)(=O)Cc3ccc(Cl)cc3)cc21	-27*
O=C(O)c1cc(O)c2c(c1)[C@@H]([C@@H]1c3cc(C(=O)O)cc(O)c3C(=O)c3c(O[C@H]4O[C@H](CO)[C@@H](O)[C@H](O)[C@H]4O)cccc31)c1cccc(O[C@H]3O[C@H](CO)[C@@H](O)[C@H](O)[C@H]3O)c1C2=O	34*
CN1CCCc2cc(CCNC(=O)c3ccccc3Cl)ccc21	61
O=C(NCCn1nc(-c2ccncc2)ccc1=O)c1c(F)cccc1Cl	67
O=C(Cc1cc(=O)[nH]c(SCc2ccccc2)n1)NCc1ccncc1	55
Cc1ccccc1N1C(=O)c2cccc3c(C(=O)O)ccc(c23)C1=O	60
CC1CCc2oc3c(cc(NS(=O)(=O)c4cccs4)c4ccccc43)c2C1 (stereo not given)	64
Cc1ccc(-c2csc(/C(C#N)=C/Nc3ccc(Cl)c(C(F)(F)F)c3)n2)cc1	65
NC(=O)c1cc2cc(F)ccc2[nH]1	60
Cc1nc(-n2nc(-c3cccs3)cc2NC(=O)c2cc3ccccc3o2)[nH]c(=O)c1C	64
Cc1cc(=O)oc2c(O)c(O)ccc12	66
O=C(O)c1cccc2cccc(-c3cccc4cccc(C(=O)O)c34)c12	53
Cc1ccc(S(=O)(=O)N=c2sc3cccc(C)c3n2C)cc1	55
NC(=O)Nc1ccc(F)cc1F	57
CC1CCN(C2=NC(=O)/C(=C\c3ccccc3)S2)CC1	58
COC(=O)c1ccccc1NC1=CC(=NS(=O)(=O)c2ccc(F)cc2)c2ccccc2C1=O	57
Cc1ccc(-c2nn(-c3ccccc3)cc2/C=C2\SC(=S)NC2=O)cc1F	74
O=c1nc2s/c(=C/c3ccccn3)c(=O)n2nc1-c1ccccc1	21*
O=C(/C=C/c1ccco1)c1c(-c2ccccc2)c2cc(Br)ccc2[nH]c1=O	54
COc1ccc(OC)c2sc(N(CCCN(C)C)C(=O)c3ccnn3C)nc12	68
Cc1c(Cc2ccc3c(c2)OCO3)sc(NC(=O)C(c2ccccc2)c2ccccc2)c1C#N	98
CCCN1CCCc2cc(CCNC(=O)C(C)(C)C)ccc21	16*
CCOC(=O)c1ccc(S(=O)(=O)NCCCn2nc(-c3ccncc3)ccc2=O)cc1	67
O=C1Cc2ccccc2C1=C1Cc2ccccc2C1	51
Oc1c(Br)cc(Br)cc1C=Nc1cccc(Cl)c1	20*
SMILES	RMI-FANCM inh
O=C1NN=CC1CCCN=Cc1cc(Cl)cc(Cl)c1O (stereo not given)	24*
O=C(Nc1nc2c(s1)Cc1ccccc1-2)c1nc2ccccc2s1	-62*
O=C(O)c1ccc(-n2c(=S)[nH]c3cc(Cl)ccc3c2=O)cc1	61
COc1ccccc1-c1cnn2c(N3CCN(Cc4ccccc4)CC3)cc(C)nc12	60
CCCCCCOc1ccc(OS(=O)(=O)c2cc(S(=O)(=O)Oc3ccc(OCCCCCC)cc3)c3cccc4c3c2NC4=O)cc1	53
CC1(O)CCOC(=O)C1 (stereo not given)	63
COC(=O)Cn1c(=NC(=O)c2ccc(F)cc2)sc2cc(OC)ccc21	28*
Cc1ccc(N2CC(CNC(=O)Nc3ccc(C(C)(C)C)cc3)CC2=O)cc1 (stereo not given)	59
COc1ccc(-n2c(-c3ccc(Br)cc3)n[nH]c2=S)c(OC)c1	58
O=C(Nc1nc(-c2cc(Cl)sc2Cl)cs1)c1ccc([N+](=O)[O-])s1	28*
Cc1c2c(n3c(nc4ccccc43)c1C#N)SCC2	24*
CN(c1ccc(F)cc1)S(=O)(=O)c1ccsc1-c1nc(-c2ccc(Br)cc2)no1	91
COC(=O)c1ccc2nsnc2c1	61
COc1ccc(NC(=O)CSc2ccc(F)cc2)c([N+](=O)[O-])c1	9*
O=[N+]([O-])c1ccccc1-c1ccc(-c2nnc(-c3ccco3)o2)o1	25*
O=[N+]([O-])c1ccc(Sc2ccc(Cl)cc2Cl)c2nonc12	33*
Cc1c2c(n3c(nc4ccccc43)c1C#N)N(C(C)c1ccccc1)CC2 (stereo not given)	79
O=C(Nc1nc2c(Cl)ccc(Cl)c2s1)c1ccc([N+](=O)[O-])o1	59
O=c1[nH]c(=S)c2c(n1Cc1ccco1)CCCC2	63
CCCN1CCCc2cc(CCNS(=O)(=O)c3ccc(CC)cc3)ccc21	150
Cc1sc(N)c(C(N)=O)c1C	15*
O=C(CSc1nnc(-c2cccnc2)o1)Nc1ccc2c(c1)OCCO2	54
Fc1ccc2nc(NCc3cccnc3)sc2c1	66
Cn1c(-c2ccccc2)c[nH]c1=S	60
O=C(NCC1CCN(Cc2ccco2)CC1)C(=O)Nc1ccon1	70
CN1CCN(c2ccc(CNC(=O)c3cccnc3Oc3ccc(Cl)cc3)cc2)CC1	61
N#Cc1nc(-c2ccc(S(=O)(=O)N3CCc4ccccc4C3)cc2)oc1NCCN1CCOCC1	66
CC1CCCCN1C(=O)C12CCC(C)(/C(=N\O)C1)C2(C)C (stereo not given)	25*
